The sample as a whole holds a higher share of hits than the screen did.
HT1080NT lethal: kills 2HG-producing HT-1080-NT fibrosarcoma cells | HT-1080-NT fibrosarcoma viability, CellTiter-Glo ATP luminescence, 48 h | Potency, µM (top dose mostly 46.1 µM), actives largely listed as cytotoxic | 1.6% of 360,000 active | AID 686970;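 further: NT is the 2HG producing partner of a matched IDH1 knockdown line; nearly all actives have a fitted effect of over 55% in size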
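Read-out is CellTiter-Glo luminescence after 10 minutes at room temperature, following 48 hours' compound treatment of HT-1080-NT cells (750 cells/well, RPMI, 5% FBS, 37 degrees C).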
12-LOX inh: inhibitors of human 12S-lipoxygenase ALOX12 | purified 12hLO, xylenol orange hydroperoxide absorbance | 1.1% of 580,000 active | P18054 | Potency, µM (doses to about 108 µM), actives largely listed as inhibitors | AID 1671190
Target sequence (P18054 whole entry, looked up): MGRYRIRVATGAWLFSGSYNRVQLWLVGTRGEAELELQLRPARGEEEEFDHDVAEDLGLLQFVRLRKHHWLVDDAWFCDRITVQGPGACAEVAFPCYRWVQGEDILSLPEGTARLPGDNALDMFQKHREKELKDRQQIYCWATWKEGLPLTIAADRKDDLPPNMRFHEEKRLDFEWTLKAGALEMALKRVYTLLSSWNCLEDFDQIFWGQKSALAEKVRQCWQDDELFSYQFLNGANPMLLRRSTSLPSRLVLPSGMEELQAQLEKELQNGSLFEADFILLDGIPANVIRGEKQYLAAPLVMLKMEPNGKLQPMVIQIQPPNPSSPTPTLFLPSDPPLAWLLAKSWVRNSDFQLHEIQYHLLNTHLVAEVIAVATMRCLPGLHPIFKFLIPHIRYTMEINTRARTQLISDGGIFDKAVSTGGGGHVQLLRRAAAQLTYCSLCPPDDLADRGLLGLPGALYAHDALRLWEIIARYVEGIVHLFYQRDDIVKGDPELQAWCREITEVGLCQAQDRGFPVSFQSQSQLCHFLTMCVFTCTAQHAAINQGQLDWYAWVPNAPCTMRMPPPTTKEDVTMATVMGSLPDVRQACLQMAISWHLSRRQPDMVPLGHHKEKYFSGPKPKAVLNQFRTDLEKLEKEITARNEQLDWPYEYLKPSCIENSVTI
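Purified human 12hLO at 150 nM in 25 mM Hepes, 0.01% Triton X-100, pH 7.0, preincubated 15 min at room temperature with compound. Reaction started with 40 uM arachidonic acid, 30 min at room temperature. Hydroperoxide measured by Fe-xylenol orange, 573/405 nm absorbance ratio.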
HT1080 IDH1KD tx: toxicity to HT-1080 IDH1 knockdown cells (counter line). HT-1080 IDH1 knockdown viability, ATP luminescence, 48 h. Potency, µM (doses to about 46.1 µM), hits mostly cytotoxic. 2% of 360,000 active. AID 686971
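Knockdown cells (IDH1KD HT-1080) received compounds 2 h after plating at 750 cells/well and were kept 48 h at 37 °C in 5% FBS RPMI. A CellTiter-Glo luminescence read gave % activity for curve fitting.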
TDP1 cell CPT: DT40-hTDP1 cell growth loss with CPT; chicken DT40 Tdp1-/-;hTDP1 cells + 20 nM CPT, ATP luminescence, 48 h; Potency, µM (doses to about 46.2 µM), actives largely listed as inhibitors; 12% of 420,000 active; further: nearly all actives have a fitted effect of over 55% in size
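Chicken DT40 Tdp1-/- cells complemented with human TDP1, 400 cells/well, exposed to compounds plus 20 nM camptothecin for at least 48 h at 37 C; viability read as ATP content by CellTiter-Glo luminescence.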
IL-1B inflam inh: blocks inflammasome-driven IL-1 beta release; THP-1 LPS/ATP IL-1B secretion, AlphaLISA, 16 h; stronger effect = lower value; AID 743279; activity change, % at 57.5 µM; 4.7% of 360,000 active; in the data active means activity change below about -50%; inconclusive means mostly about -30% to -49%
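Secreted IL-1B measured by AlphaLISA bead assay after 16 h compound exposure of THP-1 cells; compounds (final up to 57.5 uM) added 1 h before LPS (250 ng/mL) and ATP (1.25 mM) stimulation; lower signal means less secretion.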
DT40 TDP1 no CPT: qHTS for Inhibitors of human tyrosyl-DNA phosphodiesterase 1 (TDP1): qHTS in cells in absence of CPT; DT40 Tdp1-/- hTDP1 cells, no CPT, ATP luminescence, 48 h; Potency, µM (doses to about 46.2 µM), most hits filed as inhibitors; 15% of 420,000 active; further: nearly all actives have a fitted effect of over 55% in size
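Stably hTDP1-transfected Tdp1-null chicken DT40 cells were treated with library compounds minus camptothecin and grown for at least 48 hr at 37 °C, after which cellular ATP was quantified by luminescence.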
Hits are given with their value; . = inactive; ? = inconclusive; / = no result given; [ ] = remark or other dose. Unless noted, the call rests on the fitted dose curve; in most records, active means well fitted curve in the direction sought with a large enough effect; inconclusive means small, poorly fitted or top-dose-only effect, or another doubt; inactive means no such curve, though single readings can be large; an effect the other way counts as inactive or inconclusive.

SMILES	HT1080NT lethal	12-LOX inh	HT1080 IDH1KD tx	TDP1 cell CPT	IL-1B inflam inh	DT40 TDP1 no CPT
O=S(=O)(NCCS(=O)(=O)N1CCN(c2ccccc2)CC1)c1ccccc1	.	.	.	.	.	?
N/C(=N\S(=O)(=O)c1cc(C(F)(F)F)cc(C(F)(F)F)c1)c1ccc(Cl)cc1	?	.	?	18.4µM	.	20.6µM
Fc1c(CSC(=S)N2CCOCC2)cccc1CSC(=S)N1CCOCC1	.	.	.	?	.	?
O=C1CN(C(=O)CSc2nc3ccccc3n2CCc2ccccc2)c2ccccc2N1	.	.	.	?	.	23µM
Cn1c(=O)cc(C(=O)NC2CCCc3c2[nH]c2ccc(Cl)cc32)c2ccccc21 (stereo unspecified)	/	.	/	/	/	/
c1csc(CNc2ccnc(-c3ccoc3)n2)c1	/	13µM	/	?	/	.
O=C(c1ccco1)N1CCN(Cc2nc3ccc([N+](=O)[O-])cc3c(=O)n2-c2ccccc2F)CC1	.	.	.	?	.	8.2µM
CCOC(=O)C(C(=O)OCC)C(c1ccccc1)N1CCN(c2ccccc2)CC1 (stereo unspecified)	.	.	.	?	.	21µM
N#C/C(=C\c1ccc(-c2ccccc2C(=O)O)o1)c1nc2ccccc2[nH]1	.	?	.	?	?	14.6µM
Cc1ccc(S(=O)(=O)N2CCN(C(C)C(=O)NCC(C)c3ccccc3)CC2)cc1 (stereo unspecified)	.	.	.	?	.	23µM
O=C(C1CC1)N1CCC2(CC1)CC(N(Cc1ccccc1)C1CC1)CCO2 (stereo unspecified)	/	.	/	/	/	/
CC(=O)N1CCCc2cc(S(=O)(=O)N3CCC(C(=O)NCc4ccc(N(C)C)cc4)CC3)ccc21	/	.	/	?	/	?
Cc1ccc(NC(=O)Cn2c(=O)n(CCCCC(=O)NCc3ccco3)c(=O)c3ccccc32)cc1	.	.	.	?	.	15µM
COc1cccc(CN2CCN(Cc3cccc(Oc4ccccc4)c3)CC2)c1OC	.	?	.	?	.	.
COc1ccc(CCn2c(C)nc3c(c(=O)c4ccccc4n3C)c2=O)cc1	?	?	?	?	.	5.8µM
CC(=O)c1ccc(N2CCN(C(=O)C3CCN(S(=O)(=O)c4cn(C)c(C)n4)CC3)CC2)cc1	/	.	/	/	/	/
Cc1ccc(N2CCN(C(=O)c3cc(-c4ccccc4O)n[nH]3)CC2=O)cc1	/	.	/	/	/	/
COc1ccc(/C=C/C(=O)NNC(=O)c2cc(C)oc2C)cc1	.	.	.	.	-58.1	.
Nc1nonc1-c1nc2ccccc2n1CC(=O)Nc1ccc(F)cc1F	/	.	/	/	/	/
CCC1=NN(C(=O)C(=O)Nc2ccc(Br)cc2)C(O)(C(F)(F)F)C1 (stereo unspecified)	20.6µM	?	?	.	.	.
COc1cc(NC(=O)c2ccc(-c3c(C)noc3C)c3ccoc23)cc(OC)c1OC	.	.	?	13µM	.	8.2µM
C[C@H](NC(=O)c1ccco1)C(=O)Nc1cc(S(=O)(=O)N2CCCC2)ccc1OCC(F)(F)F	.	?	.	.	.	.
O=C(c1ccccc1)c1ccc(C(=O)N2CCN(c3ccccc3Cl)CC2)cc1	.[9.24 µM]	.	.	?	?	?
c1ccc2c(c1)c1c(c3ccccc32)CN2CCCC2C1 (stereo unspecified)	?	?	23µM	5.2µM	-97	8.2µM
COCCNC(=S)N1CCN(c2nc(-c3ccc(Cl)cc3)cs2)CC1	?	.	.	.	.	?
SMILES	HT1080NT lethal	12-LOX inh	HT1080 IDH1KD tx	TDP1 cell CPT	IL-1B inflam inh	DT40 TDP1 no CPT
COc1ccc(Br)cc1CC1C(=O)Nc2ccccc21 (stereo unspecified)	/	?	/	8.2µM	/	7.3µM
O=C1OCC2=C1C(c1ccc3c(c1)OCO3)c1cc3c(cc1O2)OCO3 (stereo unspecified)	3.3µM	.	6.5µM	2.1µM	.	2.3µM
Cc1ccc(Nc2c(-c3ccc(N4CCOCC4)cc3)nc3c(C)cccn23)cc1	/	.	/	16µM	/	15µM
O=C(NCc1ccc(Cl)cc1)C1CCN(c2ncnc3nc[nH]c23)CC1	/	.	/	/	/	/
O=[N+]([O-])c1ccc(/C=N/Nc2cc(Cl)nc(-c3ccccc3)n2)cc1	.	.	.	?	.	?
O=C(Nc1ccc(S(=O)(=O)NCCc2ccccc2)cc1)c1ccncc1	.	.	.	18µM	.	?
Cc1ccc(Cl)cc1N1CCN(C(=O)c2ccc3c(c2)N(Cc2ccccc2)CCS3)CC1	/	.	/	16µM	/	23µM
Cc1ccc(C(=O)C(C)OC(=O)C2CC3CCCC(C2)C3=O)cc1C (stereo unspecified)	/	.	/	/	/	/
COc1ccc(-c2csc(NC(=O)c3ccccc3NS(=O)(=O)c3ccc(F)c(F)c3)n2)cc1	?	?	1.64µM	2.31µM	-67.8	2.59µM
Cc1cc(C(F)(F)F)n(-c2nc(C(=O)N/N=C/c3ccc(F)cc3)cs2)n1	.	.	.	16µM	.	?
Cc1cccc(C(=O)NC(Nc2ccc(Cl)cc2)C(Cl)(Cl)Cl)c1 (stereo unspecified)	/	.	/	/	/	/
COCCCn1c(C)cnc1C1CCN(C(=O)Nc2ccc3c(c2)OCCO3)C1 (stereo unspecified)	/	.	/	/	/	/
COCCCn1c(SCC(=O)Nc2ccc(F)cc2)nc2c(sc3ccccc32)c1=O	/	.	/	14.6µM	/	5.8µM
Cc1ccc(NCC(=O)N2CCN(S(=O)(=O)c3ccc4ccccc4c3)CC2)c(F)c1	/	.	/	/	/	/
Cc1ccc(/C=C2\SC(=S)N(CCCC(=O)Nc3cccnc3)C2=O)cc1	.	/	.	?	?	?
COc1ccc(-c2ccc(C(c3c(C)[nH][nH]c3=O)c3c(C)[nH][nH]c3=O)o2)c([N+](=O)[O-])c1	8.2µM	.	25.9µM	?	-73.5	23.1µM
Cc1ccc(NC(=O)COc2ccc(-c3nnc4n3CCCC4)cc2)cc1C	/	.	/	/	/	/
C=C[C@@H]1c2ccccc2N(S(=O)(=O)c2ccc(C)cc2)[C@H](c2ccc(C(F)(F)F)cc2)C1(C#N)C#N	.	.	.	23µM	.	12µM
Cc1ccc(-c2cc(C(=O)N(Cc3ccco3)Cc3cccs3)no2)cc1	/	.	/	/	/	/
CCOc1ccc(-c2noc(CSc3nnc(Cc4ccccc4)n3-c3cccc(C)c3)n2)cc1	/	.	/	18.4µM	/	13µM
COc1cc(-c2nc(SCC(=O)NC3CCCC3)c(-c3ccccc3)[nH]2)cc(OC)c1OC	/	.	/	/	/	/
O=C(CC1SC(=Nc2ccc(OC(F)F)cc2)N(CCN2CCOCC2)C1=O)Nc1ccccc1 (stereo unspecified)	.	.	.	16µM	.	?
CCOC(=O)c1[nH]c2c(c1C)C(=O)CC(c1ccc(OCC)c(OC)c1)C2 (stereo unspecified)	?	.	?	.	.	?
CCc1cc2ccc(C)cc2nc1SCC(=O)NC1CCCC1	.	.	.	.	.	.
O=C(N[C@@H](Cc1c[nH]c2ccccc12)C(=O)O)c1ccc(Cl)cc1	.	.	.	.	.	.
